From PubChem BioAssay AID1626 (SRMLSC, 2009)
Hit rate of the full screen: of about 220,000 compounds, about 2,000 (0.91%) were called active. Roughly 2% stayed inconclusive and do not appear here. Not all results are given here. Entries with a potency or affinity are not part of this list. Unmarked numbers belong to inactive results. Cut-off read from the data, not from the text of the source: inconclusive = inhibition above about 80% without an active follow-up result; inactive = below that; test concentration not stated here.

assay: M. tuberculosis H37Rv growth inhibitors, H37Rv strain (AID 1626); details: hits give high values, concentration not given here;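 note: bacteria incubated seven days before Alamar blue readout; 0% = bacteria only wells and 100% = bacteria with antibiotic wells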

| Compound | inhibition |
| --- | --- |
| COc1cccc(CC2(CO)CCCN(Cc3cc4ccccc4[nH]3)C2)c1 (configuration not stated) | 9.65% |
| COc1cccc(CC2(CO)CCCN(Cc3ccc(C)s3)C2)c1 (configuration not stated) | 4% |
| COc1ccc2[nH]c(CN3CCC(CO)(CCOc4ccccc4)CC3)c(C)c2c1 | -2.25% |
| OCC1(CCOc2ccccc2)CCN(CC2=Cc3cc(Cl)ccc3OC2)CC1 | 6.89% |
| COc1cc(OC)cc(C(=O)NCC(=O)OCC(=O)N2c3ccccc3NC(=O)C2(C)C)c1 | -1.81% |
| COc1ccc(CN2CCN(CCCc3ccccc3)CC2)c(OC)c1 | 1.06% |
| COc1cccc(C2C(C(=O)c3cc4cccc(OC)c4o3)=C(O)C(=O)N2c2cc(C)on2)c1OC (configuration not stated) | -9.58% |
| COc1cc2c(cc1OC)C(C)N(C(=O)c1cc3ccccc3o1)CC2 (configuration not stated) | 3.79% |
| Cc1cc(=O)oc2cc(OCC(=O)Nc3ccc(S(=O)(=O)N(C)C)cc3)ccc12 | -9.04% |
| O=C(Nc1ccc(F)cc1)N1CCN(c2nc3ccccc3s2)CC1 | 6.46% |
| O=C(Nc1ccccc1)N1CCN(c2nc3ccccc3s2)CC1 | -10% |
| CC(=O)Cc1nsc(NC(=O)c2ccc(-c3ccc(Cl)cc3Cl)o2)n1 | -7.01% |
| Cc1ccc(OCC(=O)N(Cc2cccs2)C2CCS(=O)(=O)C2)cc1C (configuration not stated) | 1.52% |
| CC(C)C1OC(c2cccc(NC(=O)c3cccs3)c2)OCC1(C)C (configuration not stated) | 3.13% |
| CCCCOc1ccc(CSCCN=C(N)N)cc1 | 10.7% |
| Nc1c(C(=O)NCCN2CCOCC2)c2nc3ccccc3nc2n1CCc1ccccc1 | 34.9% |
| Nc1c(C(=O)NCc2ccc(F)cc2)c2nc3ccccc3nc2n1CCCN1CCOCC1 | 14.5% |
| COc1ccc(CCNC(=O)c2c(N)n(CCN3CCOCC3)c3nc4ccccc4nc23)cc1OC | 20.2% |
| CCCCCn1c(N)c(C(=O)NCCN2CCOCC2)c2nc3ccccc3nc21 | 27.3% |
| COc1ccc(CNC(=O)c2c(N)n(CCCN3CCOCC3)c3nc4ccccc4nc23)cc1 | 16.6% |
| Nc1c(C(=O)NCCN2CCOCC2)c2nc3ccccc3nc2n1Cc1ccccc1 | 13.8% |
| CS(=O)(=O)c1ccc(C(=O)OCC(=O)NC23CC4CC(CC(C4)C2)C3)cc1[N+](=O)[O-] | 6.01% |
| Cc1c(N=C2SCC(=O)N2/N=C\c2ccc(Br)cc2)c(=O)n(-c2ccccc2)n1C | 2.9% |

| Compound | inhibition |
| --- | --- |
| Cn1c(N)c(C(=O)COC(=O)CCCc2nc3ccccc3s2)c(=O)n(C)c1=O | 3.44% |
| COc1cc(C(=O)NCCc2ccc(S(=O)(=O)N3CCCC3)cc2)cc(OC)c1OC | -6.26% |
| CCCC1(C(=O)OCC)NC(c2ccc(O)cc2)C2C(=O)N(c3ccc4c(c3)OCCO4)C(=O)C21 (configuration not stated) | 11.1% |
| COc1cccc(NC(=O)NC2CCCc3ccccc32)c1 (configuration not stated) | 0.07% |
| O=C(O)CSc1c2c(nc3cc(C(=O)NCCN4CCOCC4)ccc13)CCC2 | -7.4% |
| O=C(NCCCN1CCOCC1)c1ccc(CS(=O)(=O)Cc2ccc(Cl)cc2)o1 | 2.9% |
| Cc1ccc(Nc2c([N+](=O)[O-])c(=O)oc3ccccc23)cc1C | 60.5% |
| O=c1oc2ccccc2c(Nc2ccccc2)c1[N+](=O)[O-] | -3.06% |
| CN1C(=O)NC(=O)/C(=C\C=C\c2ccccc2[N+](=O)[O-])C1=O | 3.14% |
| N#C/C(=C\c1ccc(N2CCOCC2)o1)C(=O)NCCc1ccccc1 | 1.46% |
| N#C/C(=C/c1ccc(Br)s1)C(=O)NCCc1c[nH]c2ccccc12 | -14% |
| O=C(Nc1ccccc1)N(Cc1ccccc1)Cc1ccccc1 | 9.83% |
| C=CCNC(=O)Nc1cc(Cl)ccc1OC | -2.63% |
| Cc1cc(C(=O)COc2ccc3ccc(=O)oc3c2)c(C)n1C | -5.12% |
| CC(=O)c1cccc(OCC(=O)c2cc(C)n(-c3cc(C)on3)c2C)c1 | 17.2% |
| Cc1ccc2occ(C3N[C@H](C(=O)O)CS3)c(=O)c2c1 (some centres not stated) | -2.55% |
| COc1ccc(NS(=O)(=O)c2ccc3nc(COc4ccc5ccccc5c4)[nH]c3c2)cc1 | 15.1% |
| COc1ccc(NS(=O)(=O)c2ccc3nc(COc4ccc(C#N)cc4)[nH]c3c2)cc1 | 12.1% |
| CC(=O)c1c(C)nn(CC(O)Cn2c3c(c4cc(C)ccc42)CCCC3=O)c1C (configuration not stated) | 7.8% |
| COc1cccc(-n2nnc3c(=O)n(CC(=O)N4CCC(Cc5ccccc5)CC4)cnc32)c1 | 2.62% |
| COc1ccc(-n2nnc3c(=O)n(CC(=O)N4CCC(Cc5ccccc5)CC4)cnc32)cc1 | -2.81% |
| O=C1[C@@H]2[C@@H]3C[C@@H]([C@H]4ON=C(c5ccc(OCc6ccccc6)cc5)[C@@H]34)[C@@H]2C(=O)N1c1ccc2c(c1)OCO2 | 0.02% |
| O=C(Nc1ccc(-c2cnco2)cc1)c1ccc(Cl)cc1 | -6.64% |

| Compound | inhibition |
| --- | --- |
| O=C(Nc1ccc(-c2cnco2)cc1)c1ccccc1 | 3.05% |
| Cc1cc(C(C)(C)C)ccc1OCCn1ccnc1 | -6.1% |
| O=C(Cc1ccccc1)N/N=C/c1ccccc1Cl | 7.74% |
| CC(C)CNC(=O)CCc1nc(-c2ccccc2)no1 | -9.52% |
| COc1ccc(-c2noc(CCCC(=O)Nc3ccc(C(N)=O)cc3)n2)cc1 | -9.14% |
| Cc1cccc(-c2noc(CCC(=O)Nc3ccc(C(N)=O)cc3)n2)c1 | 0.33% |
| Cc1cccc(-c2noc(CCCC(=O)Nc3ccc(C(N)=O)cc3)n2)c1 | 0.64% |
| Cc1ccc(-c2noc(CCC(=O)Nc3ccccc3C)n2)cc1 | 13.8% |
| O=C(O)CCc1nc(-c2ccc(Cl)cc2)no1 | -0.01% |
| Cc1cccc(-c2noc(CCC(=O)Nc3ccccc3)n2)c1 | 1.97% |
| CCOC(=O)c1cccc(NC(=O)CCc2nc(-c3ccccc3F)no2)c1 | 66.8% |
| O=C(CCc1ccccc1)NCCc1nc2ccccc2[nH]1 | -3.29% |
| CCN(c1ccccc1)S(=O)(=O)c1ccc(Cl)c(NC(=O)CN2C(=O)NC3(CCCC3)C2=O)c1 | -9.72% |
| CCC(C)(C(=O)NC1CCCC1)N(C)C(=O)c1ccccn1 (configuration not stated) | -3.46% |
| COc1ccc2c(CC(=O)OCC(=O)c3ccccc3OC)coc2c1 | 3.25% |
| O=C(CN1CCCCCCC1)Nc1ccc(Cl)cc1Cl | -1.9% |
| CC1=NN(c2ccccc2)C(=O)/C1=C\c1sccc1C | -4.07% |
| COC(=O)c1ccc(/C=N/OCC(=O)NCc2ccc(F)cc2)cc1 | 6.23% |
| CC(C)CC1NC2(C(=O)N(C)c3ccccc32)C2C(=O)N(C(C)C)C(=O)C12 (configuration not stated) | 0.86% |
| N#Cc1c(-c2ccccc2)nc2n(-c3ccccc3)nc(C(=O)Nc3ccccc3)n2c1=O | 8.32% |
| N#Cc1ccccc1CSc1nnc(Cc2ccccc2)o1 | 0.34% |
| CC(C)=Cc1c(O)nc2ccccn2c1=O | -3.05% |
| Cc1c(NC(=O)CSCc2ccc(Br)cc2)c(=O)n(-c2ccccc2)n1C | -6.02% |

| Compound | inhibition |
| --- | --- |
| COc1ccccc1-c1noc(CCC(=O)Nc2ccccc2Cl)n1 | -5.64% |
| CCc1ccccc1NC(=O)CCc1nc(-c2ccc(C)cc2)no1 | -5.75% |
| Cc1ccc(-c2noc(CCC(=O)Nc3ccc(C)cn3)n2)cc1 | 25.6% |
| NC(=O)c1ccc(NC(=O)CCCc2nc(-c3ccccc3Cl)no2)cc1 | -1.91% |
| O=C(/C=C/c1ccco1)N(Cc1cccc(Br)c1)C1CCS(=O)(=O)C1 (configuration not stated) | -13.6% |
| Cc1ccc(NC(=O)c2ccc(N3CCOCC3)c([N+](=O)[O-])c2)cc1S(=O)(=O)N1CCOCC1 | 5.87% |
| COc1cc(CNCC(C)C)cc(Br)c1OCC(=O)Nc1ccccc1 | 0.75% |
| CCN(CC)CCNCc1cc(Cl)c(OCC(=O)Nc2ccccc2)c(OC)c1 | 7.36% |
| O=C(Cn1c2[n+](c3ccccc31)CC(O)CS2)c1ccccc1 (configuration not stated) | -6.67% |
| CCC(=O)N1CCN(c2ccc(OC)cc2[N+](=O)[O-])CC1 | -1.32% |
| NS(=O)(=O)c1ccc(-c2ccc(C=NC3CCS(=O)(=O)C3)o2)cc1 (configuration not stated) | -11.7% |
| NS(=O)(=O)c1ccc(-c2ccc(/C=C3\SC(=S)N(C4CCS(=O)(=O)C4)C3=O)o2)cc1 (configuration not stated) | -2.38% |
| CC(C)Cn1c(N)c(C(=O)COC(=O)c2ccc(F)cc2)c(=O)n(C)c1=O | 6.86% |
| CN(C)c1nc(N)nc(CSc2nnnn2-c2ccc(F)cc2)n1 | -2.97% |
| CC(=O)c1ccc(OC(=O)c2ccc(Br)o2)cc1 | -1.59% |
| CCCOc1ccc(OC(=O)c2ccc(Br)o2)cc1 | 3.47% |
| CCC(=O)Nc1nc2ccccc2n1CCN(CC)CC | -1.49% |
| CCC(=O)NCCc1nc2ccccc2n1Cc1ccc(C)cc1 | -3.53% |
| CCC(=O)Nc1nc2ccccc2n1CCN(C)C | 0.79% |
| CCC(=O)Nc1nonc1-c1nc2ccccc2n1Cc1ccccc1 | 22.2% |
| CCC(=O)NCCc1nc2ccccc2n1Cc1ccccc1 | -11.3% |
| CC(=O)NCCc1nc2ccccc2n1Cc1ccc(Cl)cc1 | -2.45% |
| NCCNC(=O)Cc1cccc(NC(=O)Cc2ccc(Nc3ncnc4c3ncn4[C@@H]3O[C@H](CO)[C@@H](O)[C@H]3O)cc2)c1 | 10.9% |
